About 5,000 (1.4%) of roughly 360,000 compounds were called active.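 How the source made its calls: active means inhibition of 50% or more, scaled per plate between neutral and stimulator controls; inactive means the rest.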 The entries come from a sample that favours actives as a whole.
Test: blockers of Ca2+-induced mitochondrial swelling – biochemical, isolated mouse mitochondria, absorbance, primary screen (AID 602449);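 further: 0% = DMSO wells given calcium and 100% = 1 mM EGTA wells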
Details: 30 min, at 10 µM, hits give high values

inhibition, active:
N/C(=N\OC(=O)Nc1ccc(Cl)c(Cl)c1)c1ncc(C(F)(F)F)cc1Cl 88.1%
Cc1ccc(-c2noc(CCC(=O)Nc3ccccc3N3CCN(C)CC3)n2)cc1 79.9%
N#C/C(=C(/O)Cc1cccc2ccccc12)c1nc2ccccc2s1 95.9%
CC(C)N1C(=S)SC(C)(C)C1n1oc(=O)n(-c2ccc(Cl)c(Cl)c2)c1=O (configuration not stated) 92.3%
Cc1cccc(-c2nc3ccc(C(=O)NCCN4CCN(C)CC4)cc3nc2-c2cccc(C)c2)c1 55.9%
Cc1ccc(NC(=O)Nc2nnc(-c3ccncc3)s2)cc1 77.2%
COc1cc(CC(=O)Nc2nc(-c3ccc(F)c(F)c3)cs2)cc(OC)c1OC 105%
Cc1cccc(NC(=S)Nc2ccc(Cl)c(Cl)c2)c1 101%
COc1ccc(CCNc2cc(N3CCN(C(=O)c4ccccc4OC)CC3)ccc2[N+](=O)[O-])cc1OC 55.3%
CSc1nsc(NC(=O)Nc2ccccc2)n1 85.4%
O=C(Nc1ccc(Cl)cc1)Nc1nnc(/C=C/c2ccccc2)s1 89.9%
CCSc1nsc(NC(=O)Nc2cccc(C(C)=O)c2)n1 87.2%
COc1ccc(CC(=O)Nc2nc(-c3ccc(F)c(F)c3)cs2)cc1OC 108%
CN(c1cccc(NC(=O)Nc2ccc(Cl)cc2)c1)S(C)(=O)=O 92.2%
Cc1onc(-c2ccccc2)c1C(=O)NNC(=S)NC(=O)c1ccc(F)cc1 90.1%
Cc1ccc(Sc2ccc(NC(=O)c3ccc(F)cc3)cc2C#N)cc1 72.3%
CCCOc1ccc(Cc2c(Cl)nc(SC)nc2NC)cc1 95.3%

inhibition, inactive:
COc1ccccc1N(CC(=O)Nc1ccc(C(F)(F)F)cc1)S(C)(=O)=O -0.2%
NS(=O)(=O)c1ccc(NC(=S)N2CCCC2)cc1 -0.2%
Cc1ccc(NS(=O)(=O)c2ccc(F)cc2)nc1 -0.6%
Cc1ccc2cc(CN(c3ccc(C)c(C)c3)S(C)(=O)=O)c(=O)[nH]c2c1 -0.6%
C[C@H](CO)N1C[C@H](C)[C@@H](CN(C)S(=O)(=O)c2ccc(F)cc2)Oc2ccc(NC(=O)CCC(F)(F)F)cc2C1=O 0.8%
Cc1nc(CNS(=O)(=O)c2cc([N+](=O)[O-])ccc2C)cs1 0.4%
CCOC(=O)Cc1csc(SCC(=O)NC(C)C23CC4CC(CC(C4)C2)C3)n1 (configuration not stated) -0.5%
O=C1NCCn2nc3ccccc3c21 2.9%
CCc1cc2c(NC(Cc3ccccc3)C(=O)O)ncnc2s1 (configuration not stated) 1.6%
Cc1c(NC(=O)c2coc(=O)c(Br)c2)c(=O)n(-c2ccccc2)n1C 0.9%
CCCNC(=O)c1ccccc1NC(=O)CSCc1ccc(OC)cc1 0%
N#CC1=C(N)Oc2cc(N)ccc2C1c1ccccc1 (configuration not stated) -0.1%
CCn1nnc(NC(=O)c2c(OC)cccc2OC)n1 -1%
COC(=O)Nc1ncc(CN2C(=O)c3ccccc3C2=O)s1 -1.2%
CCOC(=O)/C(N=Nc1cc(C(=O)O)cc(C(=O)O)c1)=C(\O)CCl -2.4%
CC(C)N(C(=O)[C@H]1C[C@H](CC(=O)NC(C)(C)C)C(=O)N2CCc3c([nH]c4ccc(Cl)cc34)[C@]12C)C(C)C -1.7%
CC(C)CC(COCc1ccc(Cl)cc1)N1CCN(C(=O)c2ccc(C(F)(F)F)cc2)CCC1=O (configuration not stated) -1.6%
Cc1nnc(SCC(=O)N(C(C)C)C(C)C)nc1C -1.3%
Nc1nc(CSc2nnnn2-c2ccccc2)nc(Nc2ccccc2)n1 0%
COc1cccc(N(C(=O)c2snc(C(N)=O)c2N)C(C(=O)NCC2CCCO2)c2c[nH]c3ccccc23)c1 (configuration not stated) -1.8%
O=C(Cn1nc(CNc2ccc(Cl)cc2)[n+]2c1CCCCC2)c1ccc(Cl)cc1 29.5%
O=C(CCl)Nc1ccc(Sc2ccc(NC(=O)CCl)cc2)cc1 6%
Cc1ccc(C)c(S(=O)(=O)N2CCN(CC(=O)Nc3ccc([N+](=O)[O-])cc3)CC2)c1 7.1%
Cc1nc2c(OCC(=O)C(C)(C)C)cccn2c1N(C)Cc1cccs1 2.6%
CC(=O)Oc1ccc(OC(C)=O)c2c1C1C=CC2CC1 -0.2%
Cc1noc(C)c1S(=O)(=O)Nc1cc(C(F)(F)F)ccc1N1CCOCC1 4.6%
COc1ccccc1OCCNc1cc(N2CCOCC2)ccc1[N+](=O)[O-] 2.8%
COc1ccc(NS(=O)(=O)c2cc(NC(=O)C3CCCCC3)ccc2N2CCOCC2)cc1 -0.4%
Cc1ccc2c(=O)cc(C(=O)NCCc3ccc(S(N)(=O)=O)cc3)oc2c1C -0.4%
COC(=O)Nc1nc2ccc(Sc3ccccc3)cc2[nH]1 1.2%
COc1ccccc1P(=O)(c1ccccc1)c1ccccc1NC(C)=O (configuration not stated) 0.1%
CCCOCC(O)CC(CC)C(=O)NNC(=S)Nc1ccccc1 (configuration not stated) 1.7%
COc1ccc(C(=O)C2CCCN(C(=O)c3cc(C)on3)C2)cc1F (configuration not stated) -1.4%
CCCN(Cc1cc2cccc(C)c2[nH]c1=O)S(C)(=O)=O -1.3%
COc1ccc(NC(=O)c2cc3nc(-c4ccccc4)cc(C)n3n2)cc1OC 2.1%
CCOc1ncccc1C(=O)N(CC)CC(=O)Nc1ccc(NC(C)=O)cc1 -0.1%
S=C(NCCc1ccccc1)N1CCn2cccc2C1c1ccncc1 (configuration not stated) -5.1%
CC1=C(C/C=C(\C)CCCC(C)CCCC(C)CCCC(C)C)C(=O)c2ccccc2C1=O (configuration not stated) -2.2%
COc1ccc(/C=C/C(=O)Nc2ccc(C34CC5CC(CC(O)(C5)C3)C4)cc2)cc1OC -0.1%
Cc1c(C(=O)O)nnn1-c1nonc1N -1.7%
O=C(Nc1ccc(Cl)c(Cl)c1)N1CC=C(c2ccccc2)CC1 12.4%
CCCN(CC1COc2ccccc2O1)C(=S)Nc1ccc(C)cc1 (configuration not stated) 2.3%
NC(N)=N/N=C/c1ccc(OCc2ccc(Cl)cc2Cl)cc1 6%
O=C(COc1ccc(S(=O)(=O)N2CCOCC2)cc1Cl)N1CCOCC1 0.5%
CCOC(=O)N1CCC(Nc2c(NCCCN3CCN(c4ccc(OC)cc4)CC3)c(=O)c2=O)CC1 2.4%
O=C(N/N=C\c1cc(Br)c(Br)o1)C1COc2ccccc2O1 (configuration not stated) 3.3%
CCOc1ccc(CN2CCN(Cc3ccon3)CC2CCO)cc1 (configuration not stated) -1.1%
COc1ccc(/C=C/c2nnc(NC(=O)C(C)C)s2)cc1 2.7%
Cc1ccc(NC(=O)Nc2ccc3oc(C)nc3c2)cc1 -2.9%
COc1cccc(C(NC(C)=O)c2nc(-c3cnc4ccccc4c3)cs2)c1 (configuration not stated) 0.4%
Cc1nn(C)cc1C(=O)NNC(=S)Nc1ccc(Cl)cc1 1.7%
O=C(Cn1nnc2ccccc2c1=O)NCc1ccc(Cl)cc1 -0.4%
CCN(c1ccccc1)S(=O)(=O)c1ccc(NC(=O)C(C)(C)C)cc1 -1.2%
O=C(COC(=O)C1CC2C=CC1C2)Nc1ccccc1 (configuration not stated) -0.1%
OCCc1ccc(NCCc2ccco2)cc1 -0.1%
CC(C)(C)c1cc[n+](-c2[nH]c(=O)sc2/C=N/N=C(\[O-])c2ccccc2)cc1 -1.9%
O=C(Nc1ccccc1F)C1C2C=CC3(O2)C1C(=O)N(c1cccnc1)C3C(=O)NC1CCCCC1 (configuration not stated) 1.6%
CCCc1cc(=O)n2[nH]c(C)c(-c3ccc(Cl)cc3)c2n1 1.2%
Cc1cccc(NC(=S)N2CCC(c3nc4ccccc4s3)CC2)c1 3%
O=C(COc1ccc(F)cc1Br)NCC1COc2ccccc2O1 (configuration not stated) 1.6%
COC(=O)c1ccccc1NC(=O)CN(Cc1ccc(Cl)cc1)S(C)(=O)=O 0.4%
O=C(COC(=O)CNC(=O)c1ccco1)Nc1ccc(F)cc1 -1.2%
CCN(CC(=O)Nc1ccccc1OC)C(=O)CC1CC2CCC1C2 (configuration not stated) 0.6%
Fc1ccc2nc(Nc3nc4c(s3)CCCC4)sc2c1 5.3%
CCNC(=O)c1sccc1-n1cccc1 -0.7%
CSCCC1NC(=O)N(CC(=O)Nc2cccc(S(=O)(=O)N3CCCCCC3)c2)C1=O (configuration not stated) 1.2%
Brc1ccccc1/C=N/Nc1nc2ccccc2o1 1.1%
Cc1cc(C(=O)NC2CC(C)(C)Cc3c2cnn3-c2ccccc2)n[nH]1 (configuration not stated) -0.7%
COc1ccc(NC(=O)CN(C)C(=O)c2cccc(S(=O)(=O)N3CCN(c4ccccc4)CC3)c2)cc1 1.3%
O=C(C[C@H]1C[C@@H]2c3cc(NC(=O)C4CCC4)ccc3O[C@@H]2[C@H](CO)O1)NC1CCCCC1 -0.5%
CCN=c1sc(C(=O)Nc2ccccc2)c(C)n1CC 4.6%
CCCCNC(=S)NNC(=O)c1cc(C)on1 -1.2%
Cc1nn(-c2ccccc2)c2sc(C(=O)N(Cc3ccco3)C(C)C(=O)NC(C)(C)C)cc12 (configuration not stated) -3.6%
COc1ccc(NS(=O)(=O)c2ccc(NC(=O)c3ccc(N(C)S(C)(=O)=O)cc3)cc2)cc1 21.3%
CC(=O)c1c(C)oc2ccc(NS(=O)(=O)c3ccccc3)cc12 -0.4%
CC(C)c1ccc(C=NNc2ccc([N+](=O)[O-])cn2)cc1 7%
COc1cc(C(=O)NCc2ccc3c(c2)cc(C)n3C)cc(OC)c1OC 1.2%
Cc1ccc(NC(=O)OCCNC(=O)c2ccncc2)cc1 -2.2%
O=C(NNC1=C(C(=O)C(F)(F)F)CCC1)c1ccncc1 0.3%
Cc1ccc(S(=O)(=O)NC2CCCCCC2)cc1C(N)=O 1%

Source: PubChem BioAssay AID602449 (Sanford-Burnham Center for Chemical Genomics, 2012)
